Over roughly 59,000 sequences, the read-out has its median near -0.00055; the lowest 2% begin near -2. The entries come from a sample that favours the lowest values as a whole.
assay: Identification of proteins required for the processing of the EWS-FLI1 nascent transcript; details: TC32 Ewing sarcoma NR0B1-luc vs CMV-luc (EWS-FLI1 target promoter against control promoter), 48 h; screened at 20 nM (by protocol);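 also: robust z of luciferase light less the median z of siRNAs with the same seed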
Method in brief: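 Parallel TC32-NR0B1-luc and TC32-CMV-luc reverse transfections with 20 nM siRNA in RPMI-1640/10% FBS, luciferase measured 48 h later. Seed-adjusted z-scores from normalized, z-score-MAD transformed data; AllStars negative and siGL4 controls on each plate.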

Sequence | seed-corrected z-score
AAGUUGCUCAGAAACUUGG against WNT9B | -3.07
UUGGGUCAAUCCAUUUCUC against C10orf55 | 0.749
AUCAGUACUAAAAUAUCGG against ATG2B | 0.25
UUGUAUGAUUUUGCAAUUG against LINC01014 | -0.168
AACUGGGACUUGUUUUACC against FAM83F | 0.219
AGCUUGGAGAGUUUAGCCC against SLC46A1 | 0.256
UUGAGUAAGAACUUUAUCC against SMAD1 | -2.45
UCCUUGACGACAACUUUCC against LOC642677 | -1.2
UUUAUUACAAUCCAAAAGU against HCST | 0.824
AUAAGAUACCUCUCUAUUC against NXPE1 | -3.1
UUCUGGAUCCCAAAUAGUG against ARHGAP19 | 0.0206
ACAGCUAACAUGGACACUC against SHTN1 | 0.393
UUUGUUUGCACCAGUUGUC against OTUD1 | 0.434
UUUUGGACCGCUGCACCUG against CBY3 | 0.744
AGAAAAUCUAUCUUCCUCU against PFDN5 | -0.0703
UGACCAUCCAGAAGUAGUU against SPHK1 | -0.911
UGCUGGUUCAACUCAUCGC against DLGAP3 | -2.34
AAUUGUUCACUGACCAGGC against WNT8A | -0.645
UUUGAAAUCAACAUAGAGG against LINC00574 | -0.00543
AACUUUACCAGUCACACUC against SMNDC1 | -2.31
UGACGAAUCCCUGCUAUAG against TDRD5 | -0.0697

Sequence | seed-corrected z-score
UUUUCAUCUGGUAAAAGGG against FAM13C | -1.06
AAAGCUCUUCUAAUGAUAG against CMPK2 | 1.05
UUUCUGAUCAUCUUGGUCC against SAFB | -0.16
AUACGAUAAGCAGAGGAGG against GLT8D1 | -0.112
UUCUUGAAAAGGCAACAGU against POC1A | 0.91
UCAAUGAGAGUGCACAUCC against COPA | -3.73
AAUGCUCUCAGUUGAGAUG against C19orf44 | -0.0313
UGUAUAGUCAUGAUAAUGU against LOC643784 | -0.459
UAUUCAGCAUUCUCUAUCU against DDAH2 | -0.379
UUAAUAACCUCAGAAAUGG against TCTEX1D1 | 0.0567
UCGUUUACCAAACAGUUUC against BTK | -0.0928
UUGGAAACUACAGAUGAGA against WDR82 | -2.39
UUAGUAUUUGGUAUUCAGA against FCGR1A | -0.211
AGUGAAUCGAGAGCAAUGG against ELP5 | 0.672
AAGGAUAUUAAGAAGAAUC against ARMCX1 | 0.793
UACUCUUUUCCACGAAUCC against CCDC141 | -0.626
AAUGUGGUUGAGCUGAUCC against MAPK3 | -2.13
AAUUAUUCGACUGACAUAG against RFC4 | -2.19
UCUAGUAUUACUGCUACUG against DDHD2 | 0.72
UAUGCGACAAAGAAUGACU against OR4N3P | 0.242
UUAGCUGCUAGAAACAAGG against CCNT1 | -2.99

Sequence | seed-corrected z-score
UUCAUUAUCAUCUAGGUGG against ACTR5 | -0.49
UACAAGCCCAGUUGAGAUC against DSTNP4 | -0.547
UGCAUUUGAAGACUCACUC against HMG20A | 0.87
UUACGUUCAACCUUAGAUC against PHLPP1 | 0.355
UUUGCUAGAAGCCUUCUUG against DOK6 | -0.847
UUGUGGUAGAUCUGGACGC against VASP | -2.15
UACACUCCUCUGAAGUUUG against ZNF396 | -0.508
AAAUCAGUGGGAAAGAUCC against DENND3 | 1.04
UAUUAUCCAGGAUUAAUUC against TMED5 | 0.444
AAACUGGUUGGAGUUGUUG against ITGB2 | 0.512
UCAUAGAAGAGGUCUGUCU against PHF5A | -2.2
AUAGUUGCAAUCAAACGAG against SFT2D2 | -3.87
AUAGUCACAAAUGAAUCCG against PLS3 | 0.171
UACGGUCACUGAUAGUUGG against CYP17A1 | -0.42
UACAAAAACGAUGGCAUCC against CCL17 | -0.409
UCAUUGUUGAGGUGCGUGA against CDK5R1 | 1.16
AGAGCACUGAGUAGAAUGC against MFSD9 | -1.44
UCGAGUGUGAUGUCUCUUC against AGO3 | 0.413
AACGGUAGAAGCUGCAUGC against NOP58 | -1.46
AUGCAAGUAACUGAGAUCG against CLEC14A | -1.2
UACACUCUAAGAGCUCUUC against BCAT1 | 1.4

Sequence | seed-corrected z-score
UUAUAUUCAUCCUUGUGAC against CRKL | 0.239
UUCCUUCCUCGUUCAUUGC against KGFLP1 | -2.1
UAAUCGUUUCUACAAGAUC against ATF7IP | -2.43
UCUGCGUACUCAUCCAUCC against GALNT10 | 0.408
UAAGCGAUCCAUAUCAAAC against PROX1 | 0.491
AAGUUGAAGAUAAGAGUCC against C11orf63 | -0.178
UUACGCAUAAUUUCCGUCA against VAMP5 | -0.171
UGCAAUAGCAGAGUAUUCC against UBE2Q1 | 0.662
ACCUGUCAAAGAGCAAAGC against AMD1P3 | 0.646
UGUUGAGUAAGGAGGGACC against HSPB8 | -0.073
UGUCCAAUUAGGGACCAGC against SLF2 | -0.225
UUGAGGAUACAGCACAGCC against SERPINI1 | -0.491
UUAGAGUUGGUGAUGAGCA against GALK1 | 1.7
UACAUGAAAAGCAAGGCUG against OR6B3 | 0.504
UUAAGUAUUGGAUUUCAUA against DEFB116 | 0.226
UAACAUCGCACCAGUAAUC against L3MBTL4 | -0.0952
UCAGUAAUCAGCUUGAAUU against RPS3A | 2.45
UGUCGGAUGAGGUCAUUGC against TNS4 | -2.96
UUUGUUUCUACCAUUCCCA against PPIL1 | -2.34
UAUGCUUUUAGACGAUUGG against ASB14 | -0.444
AAUCUUGGUCUUACUGUCC against PKN1 | -1.59
